TEAD-YAP block: TEAD-YAP interaction inhibition | HEK-TIYL cells, TEAD-Gal4/YAP UAS-luciferase luminescence | inhibition, % at 9.12 µM | AID 1259422 | 640,000 compounds, 1.4% hits; in the data active = inhibition above about 32%
GPR151 activ: human GPR151 activation | activation, % at 11.2 µM | PathHunter beta-arrestin GPR151 cells, luminescence | 650,000 compounds, 1% hits; in the data active = activation above about 4.9%
MITF inh: human MITF inhibition, primary screen; O75030; AlphaScreen MITF homodimerization, bead proximity signal; inhibition, % at 2.6 µM; 650,000 compounds, 0.91% hits; in the data active = inhibition above about 50%
FBW7 act: human FBW7 E3 ligase activation, primary screen; Q969H0; AlphaScreen FBW7–phospho-cyclin E peptide binding, activator screen; normalized activity (activation), % at 26.1 µM; 650,000 compounds, 0.13% hits; in the data active = normalized activity above about 1.9%;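 also: purified mutant Fbw7 with reduced substrate affinity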
GPR151 conf act: confirmation of human GPR151 activators | shares compounds with GPR151 activ | GPR151 PathHunter beta-arrestin cells, luminescence, 90 min; % of EA-reagent control over plate median | activation, % at 11.2 µM | 6,700 tested, under 10 active;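 active = mean percent activation across replicates above the confirmation screen cutoff of 4.91%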
GPR119 counter: GPR119 activation, counter-screen for GPR151 activators. activation, % at 11.2 µM. 6,700 compounds, 0.3% hits. GPR119 PathHunter beta-arrestin cells, luminescence, 90 min; 0 = compound-well median, 100 = enzyme-acceptor control. shares compounds with GPR151 activ. AID 1508611;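 active = mean percent activation in the counterscreen above 29.09%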;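 also: counterscreen on off-target GPR119 to flag nonselective hits from the GPR151 activator screen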
Target sequence (Q8TDV5 whole entry, looked up): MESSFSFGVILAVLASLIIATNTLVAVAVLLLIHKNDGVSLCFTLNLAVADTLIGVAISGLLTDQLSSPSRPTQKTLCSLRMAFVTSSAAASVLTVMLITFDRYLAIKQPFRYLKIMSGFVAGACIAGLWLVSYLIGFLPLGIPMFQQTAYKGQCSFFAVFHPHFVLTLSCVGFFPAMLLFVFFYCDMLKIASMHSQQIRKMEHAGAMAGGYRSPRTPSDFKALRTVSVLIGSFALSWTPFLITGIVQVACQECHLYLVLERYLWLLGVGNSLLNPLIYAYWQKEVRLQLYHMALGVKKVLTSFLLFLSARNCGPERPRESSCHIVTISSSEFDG
Large screens that a line does not name were inactive (follow-up assays come after a bar, where shown). Compounds with a hit are over-represented: about 3.4% of the library has one in this group of screens.

CCOc1ccccc1/C=N/Nc1ncnc2nc[nH]c12	none
CN1C(=O)C(O)(CC(=O)c2cccnc2)c2ccccc21 (stereo unspecified)	GPR151 activ 13.6 | GPR151 conf act inactive | GPR119 counter inactive
COc1ccc(OC(C)C(=O)Nc2cc(C)ccc2C)cc1 (stereo unspecified)	GPR151 activ 5.0 | GPR151 conf act inactive | GPR119 counter inactive
CC(C)c1ccc(NC(=O)c2ccc(N)cc2)c(N)c1	GPR151 activ 5.8 | GPR151 conf act inactive | GPR119 counter inactive
O=C1c2[nH]nc(-c3ccccc3O)c2C(c2ccc(Cl)cc2)N1CCCO (stereo unspecified)	none
CCC(=O)NC(c1nnc2n1CCN(Cc1ccc(OC)c(C)c1)CC2)C(C)C (stereo unspecified)	none
O=C1N[C@@H](COCc2ccccc2)C(=O)N2CCN(CCCc3ccccc3)C[C@H]12	none
O=C(Nc1ccc2c(c1)OCO2)c1ccc2nc(Nc3ccc(N4CCOCC4)cc3)sc2c1	none
Cc1nn(C)c(C)c1-c1ncc(C(=O)Nc2ccc(N3CCOCC3)cc2)s1	none
O=C(NC1CC1)c1cnc(Nc2ccc3ncccc3c2)s1	GPR151 activ 6.3 | GPR151 conf act inactive | GPR119 counter inactive
N#Cc1ccsc1NC(=O)c1cc(Cl)sc1Cl	none
COc1ccc(C2C(C(C)=O)=C(C)N=c3s/c(=C/c4ccccc4)c(=O)n32)cc1 (stereo unspecified)	GPR151 activ 8.8 | GPR151 conf act inactive | GPR119 counter inactive
Cc1cc(C)n(-c2cc(N3CCOCC3)nc(C)n2)n1	none
CCN(CC)C(=O)C1CCCN(c2nc(NCc3cccnc3)c3ncn(-c4ccsc4)c3n2)C1 (stereo unspecified)	TEAD-YAP block 37.1, GPR151 activ 6.6 | GPR151 conf act inactive | GPR119 counter inactive
CCC(C)c1ccccc1OCC(O)CNC1CCCC1 (stereo unspecified)	none
CC1CCCC(C)N1c1nnc(NC(=O)Nc2ccc(F)cc2)s1 (stereo unspecified)	GPR151 activ 5.3 | GPR151 conf act inactive | GPR119 counter inactive
O=C(COc1ccc(Cl)cc1Cl)Nc1ccc(NC(=O)c2ccco2)c(Cl)c1	none
CC1(CC(=O)N/N=C/c2cccc(Br)c2)OCCO1	none
CC(=O)NCC1CCC2(CCN(Cc3ccc4ccccc4c3)CC2)O1 (stereo unspecified)	none
O=C(CCc1ccccc1)N(c1ccccc1)C1C=CS(=O)(=O)C1 (stereo unspecified)	none
Cc1nc2ccc(N=Cc3ccc(N(C)C)cc3)cc2s1	none
CCOc1cc(S(=O)(=O)n2nnc3ccccc32)ccc1F	GPR151 activ 5.1 | GPR151 conf act inactive | GPR119 counter inactive
N#C/C(=C\c1ccc(-c2nc3ccccc3s2)o1)C(N)=O	none
COc1ccc(-c2nc3ccccc3c(=O)n2NCc2cccc(OC)c2)cc1	none
CC1=C(C(=O)N2CCCC(CCC(=O)N3CCN(c4ccccn4)CC3)C2)OCCO1 (stereo unspecified)	none
Cc1ccc(-c2cccc(CN3CCN(C)C(CCO)C3)c2)o1 (stereo unspecified)	GPR151 activ 8.8 | GPR151 conf act inactive | GPR119 counter inactive
COc1ccc(-n2nc(C(=O)NCC(=O)NCCCN3CCN(c4cccc(Cl)c4)CC3)c3ccccc3c2=O)cc1OC	GPR151 activ 4.9 | GPR151 conf act inactive | GPR119 counter inactive
O=[N+]([O-])c1ccccc1OCCNCc1ccco1	none
CC(=O)N(/N=C1\Sc2ccccc2C1=O)c1cccc(C)c1	none
CCn1c(C(=O)O)c(CNC2CCCC2)c2ccc(C)cc21	GPR151 activ 8.4 | GPR151 conf act inactive | GPR119 counter inactive
CCCc1[nH]nc2c1C1(C(=O)Nc3ccccc31)C(C#N)=C(N)O2 (stereo unspecified)	none
COc1ccc(-n2nc(C(=O)NCC(=O)N(C)c3ccc(Cl)cc3)c3ccccc3c2=O)cc1OC	none
COc1ccc(S(=O)(=O)/N=C2/NC(=O)/C(=C\c3ccco3)S2)cc1	GPR151 activ 7.4 | GPR151 conf act inactive | GPR119 counter inactive
CCOC(=O)CN1C(=O)N[C@@H](c2ccc(Br)cc2)C(C(=O)OC)=C1C	GPR151 activ 5.0 (no result: TEAD-YAP block) | GPR151 conf act inactive | GPR119 counter inactive
O=C(CSCc1ccccn1)Nc1ccc2ccccc2c1	GPR151 activ 7.5 | GPR151 conf act inactive | GPR119 counter inactive
O=C(Nc1ccc2oc(-c3ccccc3Cl)nc2c1)c1cc(Br)ccc1I	none
O=C(CSc1ncccn1)NCc1cccc(C(F)(F)F)c1	GPR151 activ 5.8 | GPR151 conf act inactive | GPR119 counter inactive
CCCCCOc1ccc(C(=O)Nc2cc(C)on2)cc1	none
COCCn1c(C(=O)Nc2ccc(C(C)C)cc2)cc2c(=O)n(C)c(=O)n(C)c21	none
CC(=O)Nc1ccc(NC(=O)CN2C(=O)CC(C)Sc3ccccc32)cc1 (stereo unspecified)	none
CN1C(=O)OC2(C)CCc3ccccc3C12C (stereo unspecified)	GPR151 activ 5.0 | GPR151 conf act inactive | GPR119 counter inactive
CCC(C)(C)C1CCc2oc3ccc(NS(=O)(=O)c4ccc(C)cc4)cc3c2C1 (stereo unspecified)	none
C=CCNC(=O)NC(=O)COC(=O)CC(NC(N)=O)c1ccc(Cl)cc1 (stereo unspecified)	GPR151 activ 4.9 | GPR151 conf act inactive | GPR119 counter inactive
S=c1nc(NCCc2c[nH]c3ccccc23)c2ccccc2[nH]1	none
COc1ccc(/C=C2\SC(=O)N(CC(=O)Nc3ccc(F)cc3)C2=O)cc1O	GPR151 activ 6.2 | GPR151 conf act inactive | GPR119 counter inactive
CCc1ccc(N2C(=O)C(Cl)=C(Nc3ccc(C(=O)N4CCCC4)cc3)C2=O)cc1	GPR151 activ 5.2 | GPR151 conf act inactive | GPR119 counter inactive
Cc1cccc(N(C(=O)Nc2ccccc2)C2CCS(=O)(=O)C2)c1 (stereo unspecified)	none
N#CCCN(CCC#N)C(=O)Cc1ccc(Br)cc1	none
CCN(CC)c1nc(Nc2ccccc2)nc(Nc2ccc(-n3ccnc3)cc2)n1	GPR151 activ 6.6 | GPR151 conf act inactive | GPR119 counter inactive
Cc1noc(C)c1-c1nc(NCCOc2ccccc2)c2ncn(CCN3CCCC3=O)c2n1	GPR151 activ 6.1 | GPR151 conf act inactive | GPR119 counter inactive
COc1ccccc1-n1c(O)c(C=Nc2cccc(C)c2)c(=O)[nH]c1=S	GPR151 activ 5.1 | GPR151 conf act inactive | GPR119 counter inactive
Cc1ccc(/C=C2\C(=O)NC(=O)N(c3cccc(Br)c3)C2=O)cc1[N+](=O)[O-]	GPR151 activ 5.1 | GPR151 conf act inactive | GPR119 counter inactive
COc1ccc(C(=O)Nc2c3c(nn2-c2cccc(Cl)c2)CSC3)cc1	none
Cc1ccc2oc(-c3cccc(NC(=S)NC(=O)c4ccc(Cl)cc4)c3C)nc2c1	GPR151 activ 5.3 | GPR151 conf act inactive | GPR119 counter inactive

Bioassay records (PubChem)
